Drawing on PubChem BioAssay AID743312 (Broad Institute, 2014), this text covers outcome for 21 compounds.

Potency and affinity values are given separately. Active and inactive are the calls of the source. Where a call stands in place of a potency, no number is given. How the calls were made is not given here.

The assay can be described thus: toxicity to A549 lung cells – cell-based, plate reader, dry powder, set 6, cytotoxicity control, dose response (AID 743312). Particulars: series mostly up to 26 µM.
In the case of `COc1ccccc1OCCn1c(SC)nc2ccccc21`, the call was inactive.

As to `CCSc1nc2ccccc2n1CCOc1ccccc1`, the compound was called inactive.

In the case of `Cc1ccc2c(c1)[nH]c(=S)n2CCOc1ccccc1`, the result was inactive.

For `CCCCc1nc2ccccc2n1CCOc1ccccc1`, the compound was classed as inactive.

With `Fc1ccc(OCCn2c(=S)[nH]c3ccccc32)cc1`, the compound was called inactive.

With `COc1cccc(OCCn2cnc3ccccc32)c1`, the outcome was inactive.

Regarding `Cc1ccc(OCCn2cnc3ccccc32)c(C)c1`, the outcome was inactive.

On to `Cc1ccc(C(C)C)c(OCCn2c(N)nc3ccccc32)c1`, for which the result was inactive.

Consider `Cc1cccc(OCCn2c(=S)[nH]c3ccccc32)c1`, for which the compound was classed as inactive.

In the case of `COc1ccccc1OCCn1c(=S)[nH]c2ccccc21`, the outcome was inactive.

With `c1ccc(COc2ccc(OCCn3cnc4ccccc43)cc2)cc1`, the result was inactive.

As to `Cc1ccc(C(C)C)c(OCCn2c(NC#N)nc3ccccc32)c1`, the compound was classed as inactive.

As to `Fc1cccc2c1[nH]c(=S)n2CCOc1ccccc1`, the compound was called inactive.

As for `CC(C)Oc1cccc(OCCn2cnc3ccccc32)c1`, the call was inactive.

For `Cc1cccc(OCCn2cnc3ccccc32)c1`, the outcome was inactive.

In the case of `Clc1ccccc1OCCn1cnc2ccccc21`, the call was inactive.

Turning to `Cc1ccc(OCCn2cnc3cc(C)c(C)cc32)cc1`, the call was inactive.

For the compound `CC(C)Oc1ccc(OCCn2cnc3ccccc32)cc1`, the compound was classed as inactive.

In the case of `COc1ccc(OCCn2cnc3ccccc32)cc1`, the call was inactive.

Regarding `COc1cc(C)ccc1OCCn1cnc2ccccc21`, the compound was called inactive.

`CCCc1nc2ccccc2n1CCOc1ccccc1`: the compound was classed as inactive.
